Several values for one entry are separate records, joined by “and”; a condition that tells them apart may be missing. Identical values can stand only once. Records with an inconclusive call do not appear. Activity calls are given as the source filed them. Calls come from the whole dose curve; as a rule, active = well fitted curve in the direction sought with a large enough effect; inconclusive = small, poorly fitted or top-dose-only effect, or another doubt; inactive = no such curve, though single readings can be large; an effect the other way counts as inactive or inconclusive.
Columns and labels:
[1] = qHTS of pediatric cancer cell lines to identify multiple opportunities for drug repurposing: Primary screen for Rh18 cells (AID 1347102); details: Rh18 rhabdomyosarcoma viability, CellTiter-Glo luminescence, 48 h; series mostly up to 46 µM; note: nearly all actives have a fitted effect of over 65% in size; note: potency is the fitted concentration of half-maximal effect
Outline: (§1)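 Viability after 48 h compound treatment at 37C, 500-1,000 cells/well, read as ATP luminescence with CellTiter-Glo. Primary screens used 11-point (MIPE, 0.78 nM-46 µM) or 8-point (NPC, 0.59 nM-46 µM) final concentrations; follow-up screens used 11-point dilutions.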

[2] = qHTS of pediatric cancer cell lines to identify multiple opportunities for drug repurposing: Primary screen for OHS-50 cells (AID 1347103); details: OHS-50 osteosarcoma viability, CellTiter-Glo luminescence, 48 h; series mostly up to 57.3 µM; note: nearly all actives have a fitted effect of over 40% in size; note: potency is the fitted concentration of half-maximal effect
Outline: (§2)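 Cells (500-1,000/well) rested 5 h, then received compounds for 48 h; metabolically active cells were measured by CellTiter-Glo luminescence. Final concentrations spanned up to 46 µM (MIPE, 11-point) or 0.59 nM-46 µM (NPC, 8-point) in primary screens, 11-point in follow-ups.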

[3] = qHTS of pediatric cancer cell lines to identify multiple opportunities for drug repurposing: Primary screen for control Hh wild type fibroblast cells (AID 1347106); details: Hh wild-type fibroblast viability, CellTiter-Glo luminescence, 48 h; series mostly up to 46 µM;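 note: a drop in luminescence marks cytotoxicity and a rise apparent proliferation; nearly all actives have a fitted effect of over 55% in size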
Outline: as §1

[4] = qHTS of pediatric cancer cell lines to identify multiple opportunities for drug repurposing: Primary screen for Rh30 cells (AID 1347107); details: Rh30 rhabdomyosarcoma viability, CellTiter-Glo luminescence, 48 h; series mostly up to 46 µM; note: nearly all actives have a fitted effect of over 75% in size
Outline: as §1

[5] = qHTS of pediatric cancer cell lines to identify multiple opportunities for drug repurposing: Primary screen for Rh41 cells (AID 1347108); details: Rh41 rhabdomyosarcoma viability, CellTiter-Glo luminescence, 48 h; series mostly up to 46 µM; note: nearly all actives have a fitted effect of over 70% in size; note: potency is the fitted concentration of half-maximal effect
Outline: (§3)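 Cells seeded at 500-1,000 cells/well in growth media, rested 5 hours at 37 degrees C, 5% CO2, then dosed; MIPE compounds at 11-point (from 0.78 nM) and NPC at 8-point (from 0.59 nM) final concentrations. Viability by CellTiter-Glo luminescence after 48 hours.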

[6] = qHTS of pediatric cancer cell lines to identify multiple opportunities for drug repurposing: Confirmatory screen for NB1643 cells (AID 1347109); details: NB1643 neuroblastoma cell viability; series mostly up to 45.9 µM; note: nearly all actives have a fitted effect of over 45% in size
Outline: as §1

[7] = qHTS of pediatric cancer cell lines to identify multiple opportunities for drug repurposing: Confirmatory screen for A673 cells (AID 1347110); details: A673 Ewing sarcoma cell viability; series mostly up to 45.9 µM;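 note: cells exposed to compound for 48 h before the viability read; nearly all actives have a fitted effect of over 65% in size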; note: potency is the fitted concentration of half-maximal effect
Outline: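 qHTS titration format: primary MIPE 0.78 nM-46 µM (11 pts), NPC 0.59 nM-46 µM; confirmation 11 pts. 48 h, CTG luminescence.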

[8] = qHTS of pediatric cancer cell lines to identify multiple opportunities for drug repurposing: Confirmatory screen for NB-EBc1 cells (AID 1347115); details: NB-EBc1 neuroblastoma cells, viability (cytotoxicity); series mostly up to 45.9 µM;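 note: cells exposed to compound for 48 h before the viability read; nearly all actives have a fitted effect of over 45% in size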
Outline: as §1

[9] = qHTS of pediatric cancer cell lines to identify multiple opportunities for drug repurposing: Confirmatory screen for SJ-GBM2 cells (AID 1347116); details: SJ-GBM2 glioblastoma cells, viability; series mostly up to 45.9 µM; note: nearly all actives have a fitted effect of over 60% in size
Outline: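 Viability measured as metabolically active cells via CellTiter-Glo luminescence following 48 hours of compound exposure, 11-point dilutions in confirmatory testing. 500-1,000 cells/well plated 5 hours before dosing; controls were DMSO and 2.3 µM bortezomib.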

[10] = qHTS of pediatric cancer cell lines to identify multiple opportunities for drug repurposing: Confirmatory screen for MG 63 (6-TG R) cells (AID 1347119); details: MG-63 (6-TG resistant) osteosarcoma viability; series mostly up to 45.9 µM; note: nearly all actives have a fitted effect of over 55% in size; note: potency is the fitted concentration of half-maximal effect
Outline: as §1

[11] = qHTS of pediatric cancer cell lines to identify multiple opportunities for drug repurposing: Confirmatory screen for control Hh wild type fibroblast cells (AID 1347121); details: viability qHTS; series mostly up to 45.9 µM; note: nearly all actives have a fitted effect of over 70% in size
Outline: as §1

[12] = qHTS of pediatric cancer cell lines to identify multiple opportunities for drug repurposing: Confirmatory screen for U-2 OS cells (AID 1347122); details: U-2 OS osteosarcoma cell viability; series mostly up to 45.9 µM; note: nearly all actives have a fitted effect of over 65% in size; note: potency is the fitted concentration of half-maximal effect
Outline: as §1

[13] = qHTS of pediatric cancer cell lines to identify multiple opportunities for drug repurposing: Confirmatory screen for RD cells (AID 1347124); details: RD rhabdomyosarcoma cell viability; series mostly up to 45.9 µM;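 note: cells exposed to compound for 48 h before viability readout; nearly all actives have a fitted effect of over 65% in size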
Outline: as §1

[14] = qHTS of pediatric cancer cell lines to identify multiple opportunities for drug repurposing: Confirmatory screen for Rh18 cells (AID 1347125); details: Rh18 rhabdomyosarcoma cells, viability; series mostly up to 45.9 µM; note: nearly all actives have a fitted effect of over 55% in size; note: potency is the fitted concentration of half-maximal effect
Outline: as §1

[15] = qHTS of pediatric cancer cell lines to identify multiple opportunities for drug repurposing: Primary screen for RD cells (AID 1347104); details: RD rhabdomyosarcoma viability, CellTiter-Glo luminescence, 48 h; series mostly up to 46 µM; note: nearly all actives have a fitted effect of over 55% in size; note: potency is the fitted concentration of half-maximal effect
Outline: as §3

[16] = qHTS of pediatric cancer cell lines to identify multiple opportunities for drug repurposing: Primary screen for MG 63 (6-TG R) cells (AID 1347105); details: MG 63 (6-TG R) viability, CellTiter-Glo, 48 h; series mostly up to 46 µM; note: nearly all actives have a fitted effect of over 50% in size
Outline: as §3

[17] = qHTS of pediatric cancer cell lines to identify multiple opportunities for drug repurposing: Confirmatory screen for LAN-5 cells (AID 1347113); details: LAN-5 neuroblastoma cell viability; series mostly up to 45.9 µM; note: nearly all actives have a fitted effect of over 65% in size
Outline: as §1

[18] = qHTS of pediatric cancer cell lines to identify multiple opportunities for drug repurposing: Primary screen for BT-12 cells (AID 1347101); details: BT-12 viability, CellTiter-Glo luminescence, 48 h; series mostly up to 57.3 µM; note: nearly all actives have a fitted effect of over 25% in size; note: potency is the fitted concentration of half-maximal effect
Outline: as §2

[19] = qHTS of pediatric cancer cell lines to identify multiple opportunities for drug repurposing: Confirmatory screen for BT-37 cells (AID 1347117); details: BT-37 pediatric cancer cells, viability; series mostly up to 45.9 µM; note: nearly all actives have a fitted effect of over 55% in size
Outline: as §1

[20] = qHTS of pediatric cancer cell lines to identify multiple opportunities for drug repurposing: Confirmatory screen for BT-12 cells (AID 1347112); details: BT-12 rhabdoid tumor cells, viability; series mostly up to 45.9 µM
Outline: as §1

Measured: Potency

OC(CN1CCN(c2cccc(Cl)c2)CC1)C(c1ccccc1)c1ccccc1 (stereo unspecified)
active: [2] 24.3 µM
inactive: [1] | [3] | [4] | [5]

Cc1ccc(NC(=O)c2ccc(CN3CCN(C)CC3)cc2)cc1Nc1nccc(-c2cccnc2)n1
inactive: [1] | [3] | [4] | [5] | [6] | [7] | [8] | [9] | [10] | [11] | [12] | [13] | [14]
active: [2] 17.4 µM

CN(C)CCc1c[nH]c2ccc(Cn3cncn3)cc12
inactive: [1] | [2] | [15] | [3] | [4]

CN1CCC(=C2c3ccccc3CCc3sccc32)CC1
active: [2] 12.3 µM
inactive: [3] | [4]

Cc1ccc(C)c(OCCCC(C)(C)C(=O)O)c1
inactive: [1] | [2] | [15] | [16] | [3] | [4] | [5]

CC1(C)NC(=O)N(c2ccc([N+](=O)[O-])c(C(F)(F)F)c2)C1=O
inactive: [1] | [2] | [15] | [16] | [3] | [4] | [5]

COc1ccccc1N1CCN(CCN(C(=O)C2CCCCC2)c2ccccn2)CC1
inactive: [1] | [2] | [15] | [16] | [3] | [4]

O=C(NCC1CCCCN1)c1cc(OCC(F)(F)F)ccc1OCC(F)(F)F (stereo unspecified)
inactive: [1] | [15] | [16] | [3] | [4] | [17] | [8] | [9] | [10] | [11] | [12] | [13] | [14]
active: [7] 1.31 µM

Cc1cc(Cl)ccc1OCCCC(=O)NO
inactive: [18]
active: [15] 18.7 µM | [5] 14.8 µM

CC(=O)O[C@H]1C(=O)[C@@]2(C)C([C@H](OC(=O)c3ccccc3)[C@]3(O)C[C@H](OC(=O)[C@H](O)[C@@H](NC(=O)c4ccccc4)c4ccccc4)C(C)=C1C3(C)C)[C@]1(OC(C)=O)CO[C@@H]1C[C@@H]2O (stereo partly specified)
active: [2] 0.001 µM | [7] 0.0147 µM | [10] 0.0131 µM
inactive: [3]

CC1(C)C(=O)N(CCN2CCC(C(=O)c3ccc(F)cc3)CC2)c2ccccc21
inactive: [1] | [2] | [15] | [3] | [4] | [5] | [17] | [19] | [10] | [11] | [13] | [14]

Cc1nc(Nc2ncc(C(=O)Nc3c(C)cccc3Cl)s2)cc(N2CCN(CCO)CC2)n1
inactive: [4] | [5] | [8] | [9] | [11] | [13]
active: [1] 0.0335 µM | [2] 24.3 µM and 12.3 µM | [7] 20.8 µM | [20] 6.57 µM | [12] 3.29 µM | [14] 0.208 µM

CCCCCCCCOc1ccccc1C(=O)Nc1ccc(C(=O)OCC[N+](C)(CC)CC)cc1
inactive: [2] | [3] | [5]
active: [18] 17.4 µM

CC(C)c1nc(CN(C)C(=O)N[C@H](C(=O)N[C@@H](Cc2ccccc2)C[C@H](O)[C@H](Cc2ccccc2)NC(=O)OCc2cncs2)C(C)C)cs1
inactive: [18] | [15] | [3]

N=C(N)c1ccc2cc(OC(=O)c3ccc(N=C(N)N)cc3)ccc2c1
inactive: [1] | [2] | [15] | [3] | [4] | [5]

CC(C)c1ccc2c(c1)c(SC(C)(C)C)c(CC(C)(C)C(=O)O)n2Cc1ccc(Cl)cc1
inactive: [3]

O=C1c2ccccc2-c2n[nH]c3cccc1c23
inactive: [16] | [3]
active: [2] 21.7 µM

Nc1nc(N)c(N=O)c(OCC2CCCCC2)n1
active: [1] 18.7 µM | [2] 15.3 µM
inactive: [4]

O=c1ccc2ccc(O)c(O)c2o1
inactive: [1] | [3] | [4]

CN(C)[C@@H](CCOc1cccc2ccccc12)c1ccccc1
inactive: [1] | [16] | [3] | [4]
active: [2] 15.5 µM and 21.7 µM | [15] 33.2 µM
